# Measured values published in the supplement of paper PMC10105736.
# Unmarked numbers belong to inactive results.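 How the source made its calls: active = MAPPIT score above the 99th percentile of random reference set scores in the same batch; inactive = at or below it.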
# Legend:
# Test in all cases: MAPPIT interaction score (arbitrary units); higher = stronger binary interaction signal, active = hit call of the paper
# REPTOR-BP = conditions: MAPPIT configuration: N-N; pair source set: Curagen_high_conf
# Rgk3 = conditions: MAPPIT configuration: N-N; pair source set: Curagen_low_conf
# RFeSP = conditions: MAPPIT configuration: N-N; pair source set: RRS
# Rab26 = conditions: MAPPIT configuration: N-N; pair source set: Lit-BS-16
# ReepB = conditions: MAPPIT configuration: N-N
# Rbp1 = conditions: MAPPIT configuration: N-N; pair source set: Finley_Y2H
# RPA2 = conditions: MAPPIT configuration: N-N; pair source set: Finley_Y2H
# ScsbetaG = conditions: MAPPIT configuration: N-N; pair source set: Finley_Y2H
# RIC-3 = conditions: MAPPIT configuration: N-C; pair source set: screen_3
# Sod3 = conditions: MAPPIT configuration: N-C; pair source set: screen_4
# 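Further: HEK293T cells with Epo stimulation, STAT-responsive firefly luciferase reporter, fold induction versus unstimulated cells divided by the larger fold induction of two negative controls lacking either bait or prey.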
binder,measurement,setting,value
REPTOR (protein) MTENQLYPMSSEFFDTGSNSSSNTLKYDLYSLGSTVVGAALPTLTINTGYGSSSSNNNNTNNNNNNSSSHSSSSNCSTSTTNTCNVMLSTTAITIPRSSNHNQIHHHPYQQSDLQTPRHHPSPLHTLPSMTHQQNQLQQQQQQQHHNQQQQLQQSHLALGELSDFGLDALDAASLSPTLLQDVSLSAVSPLSTTLYNGNTSGAGSSNGIGSGSGGYFTPDMSHSLSLNVVSEQVLLQEATTPNELLYEMTPNSNAMWSDISSAIIHTKHEPFSLDDDYIFPNDKAEIQAADLSDLNGGDFLDVIGNIEDFLPQTAVTQSVNFLLSPQAQGQDALVAPPMELLQQQQQNHQQLQVGSLPQLQTLLTLSQQQQSNSSSTSPYEIYHSTPQKPQQQQLSASFSPGSQASQSPLTPPPPPHANRPQYQMVKSRNMQELIKKGFPMSSPPERSILSQSAALSPGGSSGFGSSASGNSTTTSNQTSGSAVRKSFGYQSAVENSQLSRLSSSAPTHLGLEHIWMRREPRQHLLSTGSLAEAESFSSLSTGSVLSPDGIDFSQDDEDDNSSENSDNYDDCSSDNGLSEDEDETRTSTPNHLSSSKGKERFFWQYNVQAKGPKGKRLVFQSKLEDPHVLNEVTDPVFSPTCSVRGIKVYKHSGKARKGDGNDLTPNARKLHNIGKELDKLSRTINDMTPVSELPFNVRPKSRKEKNKLASRACRLKKKAQHEANKIKLFGLEIEHSEFNVKAVEISYNPSIFVL,MAPPIT interaction score,REPTOR-BP,0.721
eEF1gamma (protein) MVKGTLYTYPENFRAYKALIAAQYSGAQVKVADNFKFGETNKSAEFLKKFPGGKVPAFETAEGQYLSESNAIAYLLANEQLRGGKCPFVQAQVQQWISFADNEIVPASCAWVFPLLGILPQQKNSTAKQEAEAVLQQLNQKLQDATFLAGERITLADIVVFSSLLHLYEYVLEPSVRSAFGNVNRWFVTILNQKQVQAVVKDYKLCEKALVFDPKKYAEFQAKTGAAKPQQQAQQQKQEKKPKEKKEAPKKAAEPAEELDAADEALAAEPKSKDPFDALPKGTFNFDDFKRVYSNEDEAKSIPYFFDKFDAENYSIWFGEYKYNEELSKVFMSCNLITGMFQRLDKMRKAAFASVCLFGEDGNSTISGIWVWRGQDLAFTLSPDWQIDYEVYDWKKLDAKSEETKKLVTQYFSWSGTDKDGRKFNQGKIFK,MAPPIT interaction score,Rgk3,-0.0165
E(spl)m4-BFM (protein) MCQNKINTNNTMTIKSNKKLSYSVKKLLQKIFKQQQRVEEEQNLKNALKANSLESLESMENSRNADLESASICASLESCENEANERLSQSCEIEDYDFEQLPTVPVHFVRTAHGTFFWTAVSDLPADNDLVEPLYCSTSNAIAIPQDRWVQA,MAPPIT interaction score,RFeSP,0.268
Phb1 (protein) MAAQFFNRIGQMGLGVAVLGGVVNSALYNVEGGHRAVIFDRFTGIKENVVGEGTHFFIPWVQRPIIFDIRSQPRNVPVITGSKDLQNVNITLRILYRPIPDQLPKIYTILGQDYDERVLPSIAPEVLKAVVAQFDAGELITQREMVSQRVSQELTVRAKQFGFILDDISLTHLTFGREFTLAVEMKQVAQQEAEKARFVVEKAEQQKLASIISAEGDAEAAGLLAKSFGEAGDGLVELRRIEAAEDIAYQLSRSRGVAYLPSGQSTLLNLPSTIAQ,MAPPIT interaction score,Rab26,0.345
Pdf (protein) MARYTYLVALVLLAICCQWGYCGAMAMPDEERYVRKEYNRDLLDWFNNVGVGQFSPGQVATLCRYPLILENSLGPSVPIRKRNSELINSLLSLPKNMNDAGK,MAPPIT interaction score,ReepB; pair source set: Finley_Y2H,2.66
Rsf1 (protein) MGDQRGTRVYVGNLTDKVKKDDLEGEFTKYGKLNSVWIAFNPPGFAFVEFEHRDDAEKACDILNGSELLGSQLRVEISKGRPRQGRRGGPMDRGGRRGDFGRHSITSGGSGGGGFRQRGSSGSSSRHTERGYSSGRSGASSYNGREGGGSGFNRREVYGGGRDSSRYSSGSSASYGRTGGQSAGRFRSRSPVGNHRF,MAPPIT interaction score,Rbp1,0.372
Lip3 (protein) MTRGALKVTILLVGLGLVLAGSRPISDCGERIEDDGYPMERHEVVTSDNYILTMHRIPYSPKTGESSNRPVAFLMHGMLSSSSDWVLMGPERSLAYMLADAGYDVWMGNARGNTYSKAHKYWPTYWQIFWNFSWNEIGMYDVPAMIDYVLAKTGQQQVQYVGHSQGTTVYLVMVSERPEYNDKIKSAHLLGPAAYMGNMKSPLTRAFAPILGQPNAIVEVCGSMEFMPSNKFKQDLGIEMCQATSPYADMCANEIFLIGGYDTEQLDYELLEHIKATSPAGASVNQNLHFCQEYNSGKFRKFDYTALRNPYEYGSYFPPDYKLKNAKAPVLLYYGANDWMCDVSDVRKLRDELPNMALDYLVPFEKWAHLDFIWGTEARKYVYDEVLKQMQSYE,MAPPIT interaction score,RPA2,0.346
same,MAPPIT interaction score,ScsbetaG,1.35
Nplp2 (protein) MAKLAICILVFALFALALSARVPREESNPAQEFLTKAQGDFNEFIEKLKALDAKKVEGLFKDGLNTVQEGLQKLNETFLQAPAAST,MAPPIT interaction score,RIC-3,0.0485
same,MAPPIT interaction score,Sod3,2.23
wol (protein) MWTCLCQLCFYLLSTLAVAALSIAALVLYKTKPYPNIKRHKDEETFLDPHTIKTVTFPSLEDSPSLELSVIVPAYNEEQRLPSMLDECLAFLEQKSAGTPNFTYEVIVVSDGSQDATVSVALGYSKKHGAEKVRVLELIENRGKGGAVRMGMLSARGRNLLFADADGATKFPDYDKLEVALKQLAPEWRDDGIAIGSRAHLENDAIATRSFFRTILMHGFHFLVWLFAVRSIRDTQCGFKLFTRTTARKLFTSLHVERWAFDVELLYLAENLKLPMSEVAVRWTEIDGSKLTPFWSWLQMGRDLFMIWVRYLVGAWRIASIQKKEK,MAPPIT interaction score,ReepB; pair source set: Lit-BS-16,0.541
